# Results taken from ChEMBL document CHEMBL1157539, “Thousands of chemical starting points for antimalarial lead identification” (Nature, 2010).
# Experiments:
# Assay type in all cases: functional
# Plasmodium falciparum [1] = assay: GSK_TCMDC: Inhibition of Plasmodium falciparum 3D7 in whole red blood cells, using parasite LDH activity as an index of growth. Test compounds present at 2uM
# Plasmodium falciparum [2] = assay: GSK_TCMDC: Inhibition of Plasmodium falciparum Dd2 in whole red blood cells, using parasite LDH activity as an index of growth. Test compounds present at 2uM
# HepG2 = assay: GSK_TCMDC: Percent inhibition of human HepG2 cell line. Test compounds present at 10uM.
structure (smiles),measurement,setting,value
COc1ccc(NC(=O)CCNc2cc(C)nc(NCCc3ccc(F)cc3)n2)cc1.O=C(O)C(F)(F)F,Inhibition,Plasmodium falciparum [1],98%
same,Inhibition,Plasmodium falciparum [2],3%
same,Inhibition,HepG2,27%
CCn1c(-c2nonc2N)nc2c(-c3cccc(NC(=O)Nc4ccccc4OC)c3)ncc(OCCCN)c21.O=C(O)C(F)(F)F,Inhibition,Plasmodium falciparum [1],92%
same,Inhibition,Plasmodium falciparum [2],58%
same,Inhibition,HepG2,84%
Cc1c(CNCCCNc2cc(=O)c3ccccc3[nH]2)sc(-c2ccco2)c1Br.Cl,Inhibition,Plasmodium falciparum [1],93%
same,Inhibition,Plasmodium falciparum [2],39%
same,Inhibition,HepG2,0%
N=C(/N=C(/NCCCCCCN/C(=N\C(=N)Nc1ccc(Cl)cc1)N1CCCCC1)N1CCCCC1)Nc1ccc(Cl)cc1,Inhibition,Plasmodium falciparum [1],100%
same,Inhibition,Plasmodium falciparum [2],98%
same,Inhibition,HepG2,0%
CCCc1cn2c3c(cc(C(=O)N[C@@H](Cc4ccccc4)[C@H](O)CNC4CCCCC4)cc13)N(CC)S(=O)(=O)CC2.O=CO,Inhibition,Plasmodium falciparum [1],98%
same,Inhibition,Plasmodium falciparum [2],98%
same,Inhibition,HepG2,2%
FC(F)(F)c1cccc(CNCC2CCN(Cc3ccc4c(c3)OCO4)CC2)c1.O=C(O)C(F)(F)F,Inhibition,Plasmodium falciparum [1],100%
same,Inhibition,Plasmodium falciparum [2],19%
same,Inhibition,HepG2,21%
O=C(Nc1ccccc1F)NC1CCN(c2ccnc(Nc3ccc(F)cc3)n2)CC1,Inhibition,Plasmodium falciparum [1],99%
same,Inhibition,Plasmodium falciparum [2],63%
same,Inhibition,HepG2,13%
CCCCOc1c(CCNCCCCNCCc2cc(F)c3ccccc3c2OCCCC)cc(F)c2ccccc12.CS(=O)(=O)O,Inhibition,Plasmodium falciparum [1],96%
same,Inhibition,Plasmodium falciparum [2],78%
same,Inhibition,HepG2,97%
COC(=O)c1cccc(CNCc2cccc(-c3ccc(-c4nc5cccc(C)c5[nH]4)cc3)c2)c1.O=C(O)C(F)(F)F,Inhibition,Plasmodium falciparum [1],100%
same,Inhibition,Plasmodium falciparum [2],52%
same,Inhibition,HepG2,3%
